This assay has as its target T1, CRBN, Q96SW2.
T1 chain: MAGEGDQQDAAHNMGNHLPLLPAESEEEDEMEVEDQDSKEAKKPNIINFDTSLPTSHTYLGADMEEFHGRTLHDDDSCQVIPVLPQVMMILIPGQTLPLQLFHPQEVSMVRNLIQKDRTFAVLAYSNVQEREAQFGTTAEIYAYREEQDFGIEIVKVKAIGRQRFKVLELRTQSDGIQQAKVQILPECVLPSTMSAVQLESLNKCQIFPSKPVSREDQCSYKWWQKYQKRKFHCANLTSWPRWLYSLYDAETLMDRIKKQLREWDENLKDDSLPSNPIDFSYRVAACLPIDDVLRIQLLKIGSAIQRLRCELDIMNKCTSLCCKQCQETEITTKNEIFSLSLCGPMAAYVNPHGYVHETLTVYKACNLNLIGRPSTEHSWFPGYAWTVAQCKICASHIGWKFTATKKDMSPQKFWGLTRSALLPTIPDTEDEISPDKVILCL
Nature of the assay: log2 fold change of degron read counts, EGFP-low vs EGFP+ sorted cells (limma voom), compound-induced degradation; higher = more compound-induced degradation of the degron-EGFP fusion; degrons are variants of IKZF1/3 zinc finger 2; compound dose not given here. To be noted: Jurkat, 18 h.

[1] abbreviates: compound: compound 19 (5-tert-butyl-thalidomide).
[2] abbreviates: compound: compound 22 (5-morpholino-thalidomide).
The mark [3] stands for this setting: compound: compound 33 (diphenyl IMiD analogue).

Whole data set: some 8,300 sequences, median “log2 fold change of degron read counts, EGFP-low vs EGFP+ sorted cells (limma voom), compound-induced degradation” near -1.1, cut for the highest 2% near 3.2. The entries come from a sample that favours the highest values as a whole.
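Note: pooled lentiviral library of zinc finger degron-EGFP fusions in mCherry-positive Jurkat cells, FACS-sorted after compound exposure, with degron abundance counted by next-generation sequencing.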

FHCEICGRHFTQKGNLLRHIKL [46F_47H_49E_50I_52G_53R_54H_55F_67L_, Q9UKT9]: the “log2 fold change of degron read counts” value is, setting by setting: under setting [1], -0.861; under setting [2], -2.23; under setting [3], -1.35; (compound: thalidomide) -1.95.
For FVCNQCGACFTQKGNLLRHIKL [46F_47V_49N_50Q_52G_53A_54C_55F_67L_, Q9UKT9], the “log2 fold change of degron read counts” value reads like this: under setting [1], -2.19; under setting [2], -2.11; under setting [3], -0.29; (compound: thalidomide) -1.14.
On to LNCPICGFECTQKGNLLRHIKL [46L_47N_49P_50I_52G_53F_54E_55C_67L_, Q9UKT9], for which the “log2 fold change of degron read counts” value by setting is: under setting [1], 1.07; under setting [2], -0.0323; under setting [3], 0.322; (compound: thalidomide) 1.
For the sequence FWCEQCGARFTQKGNLLRHIKL [46F_47W_49E_50Q_52G_53A_54R_55F_67L_, Q9UKT9], the “log2 fold change of degron read counts” value by setting is: under setting [1], 1.69; under setting [2], 3.12; under setting [3], 0.0332; (compound: thalidomide) -0.593.
On the same counts, the results for FMCPICGRPFTQKGNLLRHIKL [46F_47M_49P_50I_52G_53R_54P_55F_67L_, Q9UKT9] are 0.216, 0.55, 1.39 and 0.856.
On the same counts, the results for FSCEICGREFTQKGNLLRHIKL [46F_47S_49E_50I_52G_53R_54E_55F_67L_, Q9UKT9] are -2.51, -2.86, -1.9 and -2.01.
On the same counts, the results for FACDQCGASFTQKGNLLRHIKL [46F_47A_49D_50Q_52G_53A_54S_55F_67L_, Q9UKT9] are -0.53, -1.83, -2.25 and -3.41.
As for FWCEVCGATFTQKGNLLRHIKL [46F_47W_49E_50V_52G_53A_54T_55F_67L_, Q9UKT9], the “log2 fold change of degron read counts” value by setting is: under setting [1], 2.75; under setting [2], 3.75; under setting [3], 1.87; (compound: thalidomide) 0.335.
Taken in the same sequence, the figures for FSCEVCGATFTQKGNLLRHIKL [46F_47S_49E_50V_52G_53A_54T_55F_67L_, Q9UKT9] were 2.73, 2.4, 1.63 and 1.3.
On the same counts, the results for FRCEVCGATFTQKGNLLRHIKL [46F_47R_49E_50V_52G_53A_54T_55F_67L_, Q9UKT9] are -0.885, -1.05, 1.42 and 1.06.
On the same counts, the results for FQCEVCGATFTQKGNLLRHIKL [46F_47Q_49E_50V_52G_53A_54T_55F_67L_, Q9UKT9] are 0.152, 2.64, 2.01 and 3.74.
Take FMCEVCGATFTQKGNLLRHIKL [46F_47M_49E_50V_52G_53A_54T_55F_67L_, Q9UKT9]: the “log2 fold change of degron read counts” value is, setting by setting: under setting [1], -1.56; under setting [2], -0.319; under setting [3], 2.09; (compound: thalidomide) 0.937.
Regarding FNCEVCGATFTQKGNLLRHIKL [46F_47N_49E_50V_52G_53A_54T_55F_67L_, Q9UKT9], the “log2 fold change of degron read counts” value reads like this: under setting [1], 1.35; under setting [2], 0.0506; under setting [3], 0.168; (compound: thalidomide) -0.31.
Taken in the same sequence, the figures for FGCEVCGATFTQKGNLLRHIKL [46F_47G_49E_50V_52G_53A_54T_55F_67L_, Q9UKT9] were 3.09, 2.54, 0.976 and 0.784.
Consider FYCEVCGATFTQKGNLLRHIKL [46F_47Y_49E_50V_52G_53A_54T_55F_67L_, Q9UKT9], for which the “log2 fold change of degron read counts” value by setting is: under setting [1], 3.1; under setting [2], 4.14; under setting [3], 2.47; (compound: thalidomide) 1.12.

For the origin of these results see the supplement of paper PMC12645437, “Orthogonal IMiD-Degron Pairs Induce Selective Protein Degradation in Cells” (ACS Chemical Biology, 2025).
